Compound activity as filed in PubChem.
Rows were chosen to be rich in hits. Some 3.1% of all compounds tested hit in one or more screens of this group.
SARS 3CLpro inh-1: SARS-CoV 3CLpro protease inhibition; AID 1706; recombinant SARS-CoV 3CLpro, quenched FRET peptide cleavage; 290,000 compounds, 0.14% hits; P0C6X7; inhibition, % at 6 µM; in the data active means inhibition above about 12%
FadD28 binding: inhibitors of Mycobacterium tuberculosis FadD28 bisubstrate binding; inhibition, % at 12.5 µM; 360,000 compounds, 0.22% hits; FadD28 bisubstrate probe binding, fluorescence polarization; in the data active means inhibition above about 8.5%, passing the limit was not always enough; inconclusive means no clear call, values can overlap the other calls
FBA Mtb inh: Mtb fructose-bisphosphate aldolase inhibition; purified M. tuberculosis FBA, fluorescence read-out; P9WQA3; inhibition, % at 1 µM; 360,000 compounds, 2.3% hits;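 further: 0% = vehicle and 100% = reference inhibitor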
Target sequence (P9WQA3 whole entry, looked up): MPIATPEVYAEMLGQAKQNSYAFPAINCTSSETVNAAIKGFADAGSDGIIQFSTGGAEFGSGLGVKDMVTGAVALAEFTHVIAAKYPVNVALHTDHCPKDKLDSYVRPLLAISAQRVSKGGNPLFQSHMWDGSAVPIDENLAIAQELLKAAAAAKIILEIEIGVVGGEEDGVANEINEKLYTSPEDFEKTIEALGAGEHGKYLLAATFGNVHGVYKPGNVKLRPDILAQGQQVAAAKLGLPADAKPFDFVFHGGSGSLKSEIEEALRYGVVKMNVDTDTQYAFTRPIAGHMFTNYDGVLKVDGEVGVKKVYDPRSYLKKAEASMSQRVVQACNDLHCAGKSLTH
BioA inh: blocks M. tuberculosis BioA enzyme activity. inhibition, % at 9.99 µM. 360,000 compounds, 0.096% hits. purified M. tuberculosis BioA enzyme, plate reader; in the data active means inhibition above about 40%; inconclusive means no clear call, values can overlap the other calls
GDH-TPI counter-1: inhibits GDH-TPI coupling enzymes, artifact for Mtb FBA screen; GDH-TPI coupled enzyme counterscreen, NADH absorbance; 360,000 compounds, 1.2% hits; AID 588335; inhibition, % at 4.8 µM; in the data active means inhibition above about 30%;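 further: 0% = DMSO wells and 100% = wells lacking the enzyme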
SARS 3CLpro inh-2: SARS 3CLpro inhibition, confirmation assay; shares compounds with SARS 3CLpro inh-1; QFRET protease activity assay; inhibition, % at 6 µM; 380 compounds, 36% hits; AID 1879; in the data active means inhibition above about 13%
Mtb FBA inh conf: Mtb FBA inhibition, confirmed; 5,600 compounds, 78% hits; shares compounds with FBA Mtb inh; AID 651616; inhibition, % at 1 µM; purified M. tuberculosis FBA, fluorescence read-out;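 further: 0% = vehicle wells and 100% = reference inhibitor wells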
GDH-TPI counter-2: inhibits GDH-TPI coupling enzymes, flagging Mtb FBA hits; inhibition, % at 1 µM; shares compounds with FBA Mtb inh; GDH-TPI coupled enzyme counterscreen, fluorescence; AID 652141; 5,600 compounds, 81% hits; in the data active means inhibition above about 10%
An asterisk follows results filed as active; ? = inconclusive; nt = no result given; + = active, no number. Unless noted, no stated cut-off is given here; in the data, active means inhibition above about 27%; inactive means the rest.

SMILES	SARS 3CLpro inh-1	FadD28 binding	FBA Mtb inh	BioA inh	GDH-TPI counter-1	Mtb FBA inh conf	GDH-TPI counter-2	others
Cc1ccsc1C1NC(=O)c2c(sc3c2CCN(C)C3)N1 (stereo not given)	-1	1	44*	-7	12	-5	-5
COc1ccc(/C=C/c2c(-c3cccc(C)c3)oc3ccc(N4CCOCC4)cc23)cc1	nt	-4	35*	1	27	103*	98*
COc1ccc2nc(C(c3ccc(C)cc3)n3c(-c4ccccc4Br)nc4ccccc43)[nH]c2c1 (stereo not given)	nt	-2	52*	-4	nt	+	+
CCCCCCc1cc2cc(C(=O)OCC)c(=O)oc2cc1O	-1	-2	44*	nt	9	136*	97*
COc1ccc(-c2[nH]c(-c3cc(OC)c4c(c3)OCO4)nc2-c2ccccc2)cc1	3	-3	61*	0	15	+	+
C[C@H]1COc2c(C3(N)CC3)c(F)cc3c(=O)c(C(=O)O)cn1c23	1	nt	nt	nt	nt	nt	nt
Cc1cc(=O)n2[nH]cc(C(=O)O)c2n1	4	0	38*	-1	8	178*	146*
Cc1cc(=O)oc2c3c(cc(OCC(=O)NC4CC4)c12)OC(C)(C)CC3	5	-2	75*	0	1	52*	29*
N=c1c(C(=O)NCc2ccccc2)cc2c(=O)n3ccccc3nc2n1Cc1ccco1	1	-5	50*	-2	17	88*	78*
Cc1cc(=O)oc2cc(NC(=O)c3ccccc3OC(F)F)ccc12	13*	-1	53*	nt	17	70*	49*	SARS 3CLpro inh-2=-2
O=C1OCC2=C1C(c1ccc(F)cc1)c1cc3c(cc1N2)OCCO3 (stereo not given)	1	-2	74*	nt	37*	+	137*
CSc1nc(-c2ccccc2)c(-c2ccccc2)[nH]1	5	-4	50*	1	-6	7	-4
CC(C)c1cn(CC[C@@H]2CC[C@H](NC(=O)C3CCC3)[C@H](CO)O2)nn1	nt	nt	nt	-3	nt	nt	nt
CCCN(CC1CC1)C(=O)COC(=O)c1oc2ccc(OCC)cc2c1C	nt	-2	42*	0	9	+	186*
Cc1nc2cccc(C(=O)Oc3ccc([N+](=O)[O-])cc3)c2o1	0	-1	43*	nt	4	159*	146*
C[C@@H]1CN([C@H](C)CO)C(=O)c2cc(C3=CCCCC3)cnc2O[C@H]1CN(C)Cc1ccncc1	nt	nt	nt	1	nt	nt	nt
C[C@H](CO)N1C[C@H](C)[C@H](CN(C)C(=O)Nc2ccc3c(c2)OCO3)Oc2ccc(NC(=O)Cc3cn(C)c4ccccc34)cc2CC1=O	nt	nt	nt	-2	nt	nt	nt
Cc1ccnn1-c1ccc(C(=O)NCc2ccccc2CN2CCOCC2)cc1	nt	-3	58*	nt	4	+	+
Cc1cccc2c(C(=O)O)c3cccc(C)c3nc12	nt	-3	95*	nt	25	52*	55*
COc1ccc(-c2cc(C(=O)N/N=C/c3ccc4c(c3)OCO4)c3ccccc3n2)c(OC)c1	-5	-3	5	-1	19	nt	nt
C[C@@H]1CN([C@@H](C)CO)C(=O)c2cc(NC(=O)Cc3ccccc3)ccc2O[C@@H](C)CCCCO[C@@H]1CN(C)S(=O)(=O)c1cn(C)cn1	nt	nt	nt	0	nt	nt	nt
CCOc1ccc2oc(-c3ccccc3)c(C(=O)N(C)C)c2c1	3	-2	50*	-1	14	-2	-4
N#Cc1c(N)oc(-c2ccccc2)c1-c1ccccc1	-1	-3	0	0	4	nt	nt
O=C(C[C@H]1CC[C@H](NC(=O)Nc2cc(F)ccc2F)[C@H](CO)O1)Nc1ccc(-c2ccccc2)cc1	nt	nt	nt	1	nt	nt	nt
COc1cc(C(=O)Nc2ccc3c(c2)CCN3C(C)=O)cc(OC)c1OC	-1	-4	0	nt	7	nt	nt
SMILES	SARS 3CLpro inh-1	FadD28 binding	FBA Mtb inh	BioA inh	GDH-TPI counter-1	Mtb FBA inh conf	GDH-TPI counter-2	others
Nc1cc2nn(-c3ccccc3)nc2cc1Cl	12*	-1	36*	nt	8	109*	88*	SARS 3CLpro inh-2=-4
Cc1cc(C)cc(Cn2c3ccc(NC(=S)NCc4ccccc4F)cc3c(=O)n2C)c1	nt	-1	25	2	5	nt	nt
O=C(NCc1ccco1)c1ccccc1	0	-1	2	-2	3	nt	nt
COc1ccc(-c2cn3cccnc3n2)cc1NC(=O)c1ccc(Br)o1	-1	-6	30*	3	13	9	5
C[C@H]1CCCCO[C@H](CN(C)C(=O)NC2CCCCC2)[C@@H](C)CN([C@@H](C)CO)C(=O)c2cc(NC(=O)c3ccccc3)ccc2O1	nt	nt	nt	-3	nt	nt	nt
COc1ccc(-c2oc3ccc(N4CCOCC4)cc3c2C#Cc2ccc(N)cc2)cc1	nt	1	44*	-2	10	49*	48*
Nc1nnc(-c2ccccc2Cl)s1	0	-1	13	0	2	nt	nt
Cc1ccc2nc(-c3ccc(NS(=O)(=O)c4c(C)n(C)c(=O)n(C)c4=O)cc3)sc2c1	8	-1	17	nt	17	nt	nt
CC(C(=O)NC(C)(C)C)N1C(=O)c2cccc3cccc(c23)C1=O (stereo not given)	-2	0	27*	nt	9	3	5
Cc1ccc(-c2nc3cc(Cl)ccc3o2)cc1	4	0	2	-1	8	nt	nt
COc1ccc(-c2cnc3c(c2)C(=O)N([C@@H](C)CO)C[C@@H](C)[C@H](CN(C)C(=O)Cc2ccccn2)O3)cc1	nt	nt	nt	-1	nt	nt	nt
CCOC(=O)N(NC(=O)C(O)(CC(C)C)CC(C)C)c1ccccc1	-2	-1	4	nt	7	nt	nt
O=C(COC(=O)c1ccccc1NCCO)NCc1cccs1	nt	0	66*	0	3	20	24*
Cc1cc(N/N=C/c2ccc(N(C)C)cc2)c2ccccc2n1	-2	0	28*	6	31*	+	167*
O=C(Oc1ccc2ccc(=O)oc2c1)c1cccs1	20*	4	66*	nt	6	7	-5	SARS 3CLpro inh-2=35*
CC(C)COC(=O)N(C)C[C@H]1OCc2ccccc2-c2c(n(C)c3ccccc23)C(=O)N([C@@H](C)CO)C[C@@H]1C	nt	nt	nt	4	nt	nt	nt
C[C@H](CO)N1C[C@H](C)[C@H](CN(C)Cc2ccc3c(c2)OCO3)Oc2ncc(-c3ccccc3)cc2C1=O	nt	nt	nt	15	nt	nt	nt
COc1ccc2c(c1OC)C(=O)N1C(C(=O)O)Cc3c([nH]c4ccccc34)C21 (stereo not given)	2	-4	36*	0	0	107*	89*
COC(=O)C(C)Oc1cc(C)cc2oc(=O)c3c(c12)CCCC3 (stereo not given)	-2	-6	57*	2	-4	59*	51*
COc1ccc(NC(=O)c2cc(-c3ccco3)nc3ccccc23)cc1	nt	0	3	nt	6	nt	nt
CCN(CC(=O)Nc1c(F)cccc1F)C(=O)Cc1csc(-c2ccc(OC)c(OC)c2)n1	nt	-3	44*	2	-6	68*	56*
CO[C@@H]1CN(C)C(=O)c2ccc(NC(=O)c3cc(C)on3)cc2OC[C@H](C)NC[C@@H]1C	nt	nt	nt	0	nt	nt	nt
